According to PubChem BioAssay AID1159580 (chemical genetic matrix, 2015):
Hit rate of the full screen: of about 5,500 compounds, about 2,000 (36%) were called active. Another 18% or so got no clear call; they are omitted. Cut-off read from the data, not from the text of the source: active = normalized growth mostly below about 0.91 (no sharp cut-off); inconclusive = no clear call, values can overlap the other calls; inactive = mostly above about 0.92. The list shows a part of the results.

Experiment: chemical genetic growth profiling, strain panel (AID 1159580);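 note: tested at 20 µM; growth read once vehicle control cultures reached saturation at 30 °C; 1 = growth at the plate median or of vehicle wells; lower values mean less growth of the strain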
Settings: S. cerevisiae deletion strains, growth OD

Measured: normalized growth

CCCC1O[C@@H]2C[C@H]3[C@@H]4CCC5=CC(=O)C=C[C@]5(C)[C@H]4[C@@H](O)C[C@]3(C)[C@]2(C(=O)CO)O1 (stereo not given in full)
inactive: locus YAL040C, strain CLN3, hits give low values 1.06 | locus YCL061C, strain MRC1 (second series), hits give low values 0.998 | locus YER002W, strain NOP16, hits give low values 1.01 | locus YGR078C, strain PAC10, hits give low values 1.02 | locus YMR263W, strain SAP30, hits give low values 1 | locus YNL153C, strain GIM3, hits give low values 0.982 | locus YNL175C, strain NOP13, hits give low values 0.994 | locus YNL197C, strain WHI3, hits give low values 0.974 | locus YNL224C, strain SQS1, hits give low values 1.01 | locus YOR083W, strain WHI5 (second series), hits give low values 0.992
